A short description of experiment [1]: Cell Viability - HepG2 (AID 433; calls by dose curve;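 note: potency is the fitted concentration of half-maximal effect; cells exposed to compound for 40 hours; potency for ATP loss meaning cytotoxicity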). The following applies: qHTS. In short, it runs like this: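 ATP luminescence (CellTiter-Glo) after 40 h compound exposure, 37 °C, HepG2, 1500 cells/well, complete medium. Normalized: DMSO = basal, 100 uM tamoxifen = 100% inhibition. AC50 via standard Hill equation.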
A short description of experiment [2]: Cell Viability - MRC5 (AID 434; calls by dose curve;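 note: potency is the fitted concentration of half-maximal effect; cells exposed to compound for 40 hours at 37 °C; potency reflects cytotoxicity seen as loss of intracellular ATP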). The settings on record: MRC5 lung fibroblast viability, qHTS. The procedure, abridged: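 AC50 values come from Hill-equation fits of intracellular ATP loss, measured by CellTiter-Glo luminescence. Normal lung fibroblasts (MRC5) had 40 hr compound treatment at 37 C, normalized between DMSO and 100 uM tamoxifen.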
The nature of experiment [3]: Cellular Toxicity (caspase-3) HUV-EC-C (AID 656).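 Note: 0% = DMSO basal and 100% = 100 µM tamoxifen.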 The following applies: HUV-EC-C cells, caspase-3 activation (apoptosis); series mostly up to 92.2 µM. The procedure, abridged:
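Luminescent caspase-3/7 activation (aminoluciferin substrate cleavage) in HUV-EC-C cells after 16 hr compound exposure, 37°C. Signal normalized to DMSO basal and 100 uM tamoxifen as 100%; AC50 from concentration-response fitted with the Hill equation.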

A short description of experiment [4]: Cellular Toxicity (caspase-3) NIH 3T3 (AID 666).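 Note: 0% = DMSO basal and 100% = 100 µM tamoxifen stimulation.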 The following applies: NIH 3T3 caspase-3 activation, apoptosis/toxicity; series mostly up to 92.2 µM. In short, it runs like this:
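Caspase-Glo 3/7 luminescence reported caspase activation in 1000 NIH 3T3 cells/well after 16 h compound exposure at 37 C. DMSO set basal and 100 uM tamoxifen set 100% stimulation; concentration-response modeled with the Hill equation for AC50.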

The nature of experiment [5]: Cellular Toxicity (caspase-3) Renal Proximal Tubule (AID 667).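 Note: cells exposed to compound for 16 hours at 37 °C before detection; 0% = DMSO basal and 100% = 10 µM staurosporine.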 The following applies: renal proximal tubule cells, primary cells freshly taken from rat, solvent-only wells 0%, staurosporine 100%; series mostly up to 91.7 µM. The procedure, abridged:
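Luminescent caspase 3/7 signal from peptide-aminoluciferin cleavage measures apoptosis in freshly isolated rat kidney proximal tubule cells after 16 h compound exposure. Concentration-response data are normalized to DMSO and 10 uM staurosporine, and AC50 values come from Hill equation fits.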

A short description of experiment [6]: MultiTox-Fluor Cytotoxicity Assay - LYMP1-001 - Dead Cells (AID 946). Note: potency is the fitted concentration of half-maximal effect. The settings on record: LYMP1-001 lymphoblastoid cells, dead-cell protease fluorescence; series mostly up to 92.2 µM. The procedure, abridged:
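LYMP1-001 lymphoblastoid cells (2500/well) treated 16 h at 37 C. Dead-cell protease cleavage of bis-AAF-R110 read at Ex/Em 485/520. Normalized to DMSO and 15 uM tetraoctylammonium bromide; AC50 from Hill fits.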

Experiment [7] can be described thus: Cell Viability - LYMP1-003 - Assay at 24 hr (AID 963). Note: potency is the fitted concentration of half-maximal effect. The following applies: LYMP1-003 lymphoblastoid cell viability; series mostly up to 92.2 µM. The procedure, abridged: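 Concentration-response qHTS: ATP loss measured by CellTiter-Glo luminescence after 24 h compound exposure at 37 C. Cells were LYMP1-003 human lymphoblastoid, 2500 per well. AC50 derived via standard Hill equation modeling.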

Experiment [8] in a line: Cell Viability - LYMP1-003 - Assay at 40 hr (AID 964). Note: nearly all actives have a fitted effect of over 60% in size. Note: potency is the fitted concentration of half-maximal effect. The settings on record: LYMP1-003 lymphoblastoid viability; series mostly up to 92.2 µM. The procedure, abridged: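 Viability is taken as cellular ATP, read by CellTiter-Glo luminescence after 40 h of compound exposure at 37 C. Cells: human lymphoblastoid line LYMP1-003 at 2500/well; AC50 values derived by Hill-equation fitting of concentration-response data.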

A short description of experiment [9]: Cell Viability - LYMP2-009 (AID 968). Note: nearly all actives have a fitted effect of over 55% in size. Note: potency is the fitted concentration of half-maximal effect. The settings on record: LYMP2-009 lymphoblastoid cell viability; series mostly up to 92.2 µM.
Experiment [10] is described as follows: Cell Viability - LYMP2-013 (AID 970). Note: nearly all actives have a fitted effect of over 55% in size. Note: potency is the fitted concentration of half-maximal effect. The following applies: LYMP2-013 lymphoblastoid cells viability; series mostly up to 92.2 µM. The procedure, abridged: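 qHTS cytotoxicity: ATP-dependent luminescence (CellTiter-Glo, 30 min room temperature) read after 24 h compound exposure at 37 C of 2500 LYMP2-013 lymphoblastoid cells per well. Concentration-response fitted with Hill equation to give AC50.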

Experiment [11] is described as follows: Cell Viability - LYMP2-017 (AID 972).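 Note: cells exposed to compound for 24 hours at 37 °C; nearly all actives have a fitted effect of over 55% in size.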 Note: potency is the fitted concentration of half-maximal effect. The settings on record: LYMP2-017 lymphoblastoid cell viability; series mostly up to 92.2 µM. The procedure, abridged:
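CellTiter-Glo luminescence (cellular ATP, 30 min RT) measured cytotoxicity after 24 hr compound treatment at 37 C. Cells were a human lymphoblastoid line, LYMP2-017, plated at 2500/well and incubated 5 hr first; concentration-response fitted with Hill equation for AC50.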

A short description of experiment [12]: Cell Viability - LYMP2-025 (AID 976). Note: potency is the fitted concentration of half-maximal effect. The following applies: LYMP2-025 lymphoblastoid cell viability; series mostly up to 92.2 µM. In short, it runs like this:
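Cytotoxicity read as loss of intracellular ATP (luciferase luminescence) after 24 h compound treatment at 37 C. Uses LYMP2-025 lymphoblastoid cells in 1536-well format; Hill-equation modelling gives AC50; tetraoctylammonium bromide as positive control.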

A short description of experiment [13]: Cell Viability - LYMP2-006 (AID 978).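 Note: cells exposed to compound for 24 hours; nearly all actives have a fitted effect of over 60% in size.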 Note: potency is the fitted concentration of half-maximal effect. The following applies: LYMP2-006 lymphoblastoid cell viability, qHTS; series mostly up to 92.2 µM. In short, it runs like this:
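qHTS, 1536-well; 2500 cells/well, 5 hr 37 C; cpd 24 hr 37 C; CellTiter-Glo 30 min RT; luminescence. Tetraoctylammonium bromide pos. ctrl. AC50 via Hill eqn.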

The nature of experiment [14]: Cell Viability - LYMP2-007 (AID 979).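 Note: cells exposed to compound for 24 h before reading; nearly all actives have a fitted effect of over 60% in size.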 Note: potency is the fitted concentration of half-maximal effect. The settings on record: LYMP2-007 lymphoblastoid cell viability; series mostly up to 92.2 µM. The procedure, abridged:
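AC50 values come from Hill-equation fits of luminescent intracellular ATP (CellTiter-Glo, 30 min, room temperature) following 24 h compound exposure at 37 C. Cells: LYMP2-007 lymphoblastoid line, 2500 per well, in complete culture medium.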

Experiment [15] in a line: Cell Viability - LYMP2-010 (AID 981).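 Note: cells exposed to compound for 24 hours at 37 °C; nearly all actives have a fitted effect of over 55% in size.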 Note: potency is the fitted concentration of half-maximal effect. The following applies: LYMP2-010 lymphoblastoid cell viability, qHTS; series mostly up to 92.2 µM. In short, it runs like this: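 CellTiter-Glo ATP luminescence measured cytotoxicity after 24 h compound exposure at 37 C. LYMP2-010 cells were seeded at 2500/well, with tetraoctylammonium bromide as control; concentration-response curves gave AC50 values by the Hill equation.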

The nature of experiment [16]: Cell Viability - LYMP1-002 - Assay at 24 hr (AID 993). Note: potency is the fitted concentration of half-maximal effect. The settings on record: LYMP1-002 lymphoblastoid cells viability; series mostly up to 92.2 µM. In short, it runs like this:
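qHTS cytotoxicity at 24 h: CellTiter-Glo ATP luminescence in lymphoblastoid line LYMP1-002 incubated with compound at 37 °C. Concentration-response modeled with the Hill equation for AC50; tetraoctylammonium bromide served as positive control.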

Experiment [17] is described as follows: Cell Viability - LYMP1-002 - Assay at 40 hr (AID 994). Note: nearly all actives have a fitted effect of over 60% in size. Note: potency is the fitted concentration of half-maximal effect. The settings on record: LYMP1-002 lymphoblastoid cell viability; series mostly up to 92.2 µM. In short, it runs like this: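 Cytotoxicity was read as loss of cellular ATP (CellTiter-Glo luminescence) after 40 hr compound exposure at 37 C of 2500 LYMP1-002 lymphoblastoid cells per well. Concentration-response data were fitted with the standard Hill equation to give AC50.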

Experiment [18] in a line: qHTS assay for small molecule agonists of the antioxidant response element (ARE) signaling pathway measured by Nrf2-dependant transcriptional activity - cell viability counter screen (AID 720653; active = well fitted curve in the direction sought with a large enough effect in the repeat runs; an effect the other way counts as inactive or inconclusive; note: % is set by controls: 0 for no effect and ±100 for the full control effect). The following applies: ARE-bla HepG2 viability, CellTiter-Glo ATP luminescence, 16 h; max response: active compounds read low. The procedure, abridged: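 Cytotoxicity counter screen: intracellular ATP quantified by CellTiter-Glo luminescence in the same ARE-bla HepG2 plates, after 16 h compound exposure and a 2 h beta-lactamase substrate step.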

Experiment [19] can be described thus: qHTS assay for cell viability of HEK293 cells (AID 743288). For max response: % is set by controls: 0 for no effect and ±100 for the full control effect. Note: nearly all actives have a fitted effect of over 50% in size. Note: potency is the fitted concentration of half-maximal effect. The following applies: ATP luminescence (CellTiter-Glo), 18 h; max response: active compounds read low. In short, it runs like this: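 ATP luminescence (CellTiter-Glo) reports metabolically competent cell number after parental HEK293 cells, 2,000/well, were treated with DMSO-dissolved compounds for 18 h at 37 C; reagent incubation 30 min, room temperature.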

The nature of experiment [20]: qHTS assay for cell viability of the p53RE-bla HCT-116 cell line (AID 743292). Note: nearly all actives have a fitted effect of over 55% in size. Note: potency is the fitted concentration of half-maximal effect. The following applies: p53RE-bla HCT-116 viability, ATP luminescence, 16 h; series mostly up to 95 µM. In short, it runs like this: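 Readout: CellTiter-Glo luminescence after 30 min RT. Treatment: compounds in DMSO, 16 h, 37 C. Cells: CellSensor p53RE-bla HCT-116, 4,000/well, preincubated 5 h.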

Values without a mark were called inactive. Inconclusive results are not listed. Activity calls are given as the source filed them. Unless noted, calls come from the whole dose curve; as a rule, active = well fitted curve in the direction sought with a large enough effect; inconclusive = small, poorly fitted or top-dose-only effect, or another doubt; inactive = no such curve, though single readings can be large; an effect the other way counts as inactive or inconclusive. Bounds are passed on as bounds.

As for `Oc1ccc2cc(SSc3ccc4cc(O)ccc4c3)ccc2c1`, the Potency was above 92 µM in experiment [1]; 38.3 µM (active) in experiment [2]; 50.1 µM (active) in experiment [7]; 50.1 µM (active) in experiment [8]; 50.1 µM (active) in [9]; 50.1 µM (active) in experiment [10]. Besides, the Potency in [11] is 50.1 µM (active); in experiment [13], 50.1 µM (active); in experiment [14] it was 39.8 µM (active); in experiment [15] it was 39.8 µM (active); in experiment [16] it was 50.1 µM (active); in [17], 39.8 µM (active). Further, the Potency result in experiment [3], in experiment [4], in experiment [6], in [12] and in experiment [20] was “inactive” each time. For the same compound, in experiment [5], the outcome was inactive. The max response in experiment [18] was -8.42%; in experiment [19], -14.6%.

In the case of `CN(C)c1ccc(C2(c3ccc(N(C)C)cc3)OC(=O)c3cc(N(C)C)ccc32)cc1`, the Potency in experiment [1] and in experiment [2] was above 92 µM each time. In addition, the Potency entry in [3], in experiment [4], in [6], in experiment [7], in experiment [8] and in experiment [9] was “inactive” each time. In addition, the Potency result in [10], in [11], in experiment [12], in experiment [13], in experiment [14] and in [15] was “inactive” each time. In addition, the Potency result in experiment [16], in experiment [17] and in [20] was “inactive” throughout. The call in experiment [5] was inactive. For the same compound, the max response is 7.4% in experiment [18] and -3.92% in experiment [19].

On to `CNc1ccc(O)cc1`, for which the Potency is 59.6 µM (active) in experiment [1]; 25.1 µM (active) in [6]; 25.1 µM (active) in [7]; 25.1 µM (active) in [8]; 6.31 µM (active) in [9]; 6.31 µM (active) in experiment [10]. The Potency in [11] is 3.98 µM (active); in [12], 10 µM (active); in experiment [13] it was 12.6 µM (active); in [14], 6.31 µM (active); in experiment [15], 3.16 µM (active); in experiment [16] it was 15.8 µM (active). Besides, the Potency in experiment [17] is 25.1 µM (active); in experiment [19] it was 35.5 µM (active); in experiment [20], 70.8 µM (active). The Potency entry in [3] was “inactive”. Besides, the compound was classed as inactive in [5]. Besides, the max response in experiment [18] is -24.5%.

In the case of `c1ccc2c(c1)ccc1cc3c(ccc4ccccc43)cc12`, the Potency in experiment [1] and in experiment [2] was above 92 µM each time. Also, the Potency result in experiment [3], in experiment [4], in experiment [6], in experiment [7], in experiment [8] and in experiment [9] was “inactive” each time. Moreover, the Potency result in experiment [10], in [11], in [12], in experiment [13], in experiment [14] and in experiment [15] was “inactive” in each case. Also, the Potency entry in experiment [16], in experiment [17] and in [20] was “inactive” in each case. In addition, the result in [5] was inactive. Further, the max response in experiment [18] was -11.9%; in experiment [19], -4.73%.

The values above are taken from PubChem BioAssay (NCATS).
